# Source: PubChem BioAssay
# Values joined by “and” are separate entries in the source; they are usually repeats but may differ in a detail not shown here. Equal values may be shown once. Active and inactive are the calls of the source.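 How the source made its calls, unless noted: active means compound raises GLP1 secretion from the human gut endocrine cells, with no numeric limit stated; inactive means the rest.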
# Legend:
# [1] = compounds altering circadian rhythm period length – cell-based, LOPAC library, luminescence reporter (AID 2774; call rule not given here;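 further: values are relative to mean of DMSO wells on each plate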); conditions: circadian reporter cells, at 7 µM, actives lie on both sides
# [2] = compounds altering viability of human ES cells (AID 493140; call rule not given here;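 further: cells exposed to compounds for four days before counting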); conditions: human embryonic stem cell survival screen; stronger effect = higher value
# [3] = P. berghei load reduction in hepatocytes – cell-based, HepG2, luciferase luminescence, HepG2 viability, primary screen (AID 624349; in the data active means parasite load remaining mostly below about 12%, no sharp cut-off; inactive means mostly above about 10%;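 further: 100% = mean of DMSO negative control wells on the same plate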); conditions: P. berghei liver stage in HepG2, luciferase luminescence, concentration not given here; parasite load remaining: stronger effect = lower value; viability: measured here: HepG2 viability without parasites
# [4] = test system: Hepatitis C virus NS3 helicase; assay: blockers of NS3h binding to ssDNA – biochemical, fluorescence polarization, LOPAC1280 library, primary screen (AID 687035; in the data active means inhibition above about 37%); conditions: Purified HCV NS3 helicase, Cy5-dT15 ssDNA binding fluorescence polarization; stronger effect = higher value; concentration not given here
# [5] = Wnt pathway potentiators raising nuclear beta-catenin – imaging, WNT3A-conditioned medium, mouse C2C12, NPC library, primary screen (AID 1117326; in the data active means nuclear beta-catenin stimulation mostly above about 4.2%, no sharp cut-off; inactive means mostly below about 10%; further: reference of the scale not given here); conditions: stronger effect = higher value
# [6] = stimulators of insulin release from INS-1E, primary screen, cell-based, 5 mM glucose, NPC library (AID 1117329;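 active means compound raises insulin release from rat beta cells at 5 mM glucose, no numeric limit stated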; further: reference of the scale not given here); conditions: rat INS-1E insulin secretion, at 10 µM, stronger effect = higher value
# [7] = growth inhibition of GSK3B-pretreated HCT116 cells – cell-based, CellTiter-Glo, 0.2 to 20 µM (AID 1117336;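 active means compounds lowering colon cancer cell viability after pretreatment blocking the GSK3B kinase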); conditions: HCT116 viability after GSK3B inhibitor, at 20 µM, stronger effect = higher value
# [8] = inhibition of endothelial tube formation, primary screen, imaging, VEGF stimulated, CD31 staining, tube area, NPC library (AID 1117340;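 active means compound that reduces growth-factor-driven endothelial tube area in a mixed cell culture, no cutoff stated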); conditions: VEGF-stimulated ADSC/ECFC co-culture, at 10 µM, stronger effect = higher value
# [9] = GLP1 release stimulators, primary, NCI-H716, NPC library (AID 1117341); conditions: NCI-H716 cells, at 10 µM, stronger effect = higher value; further: reference of the scale not given here
# [10] = HCT116 colon cancer cell growth inhibition, primary screen, CellTiter-Glo luminescence, NPC library (AID 1117342;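 active means compounds that lower survival of HCT116 colon cancer cells in the luminescence readout, no numeric limit stated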); conditions: at 20 µM (top of the series)
# [11] = reduced SW480 viability measured with CellTiter-Glo, NPC library, primary (AID 1117343;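 active means compounds that lower viability of the colon cancer cells in the luminescence readout, with no numeric limit stated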); conditions: CellTiter-Glo luminescence; at 20 µM (top of the series)
# [12] = NPC library primary testing for decreased DLD-1 cell viability via CellTiter-Glo (AID 1117346;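 active means compounds that lower survival of DLD-1 colon cancer cells in the luminescence readout, no cutoff given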); conditions: DLD-1 viability, CellTiter-Glo luminescence; at 20 µM (top of the series)
# [13] = test system: Aerobactin synthetase IucA (Klebsiella pneumoniae, hypervirulent); assay: biochemical IucA inhibition screen of LOPAC library by absorbance (AID 1346212; call rule not given here;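 further: 100% = no compound wells and 0% = no enzyme wells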); conditions: IucA enzyme assay, absorbance (OD) readout; stronger effect = lower value;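 tested at 8 µM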
# [14] = viability loss with induced miR-34 in A549 – imaging, A549 dox-inducible miR-34, nuclei and caspase counts, primary screen (AID 1347080;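 active means compounds whose cell count with miR-34 switched on is under 0.7 times the count with it off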); conditions: A549 miR-34 inducible, Hoechst nuclei count, 48 h
# [15] = MELAS cybrid and Rieske KO viability enhancers – cell-based, MELAS cybrids, Rieske KO mouse fibroblasts, CellTiter-Glo, primary screen (AID 1508586;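 active means mean z-score across replicates of 1.96 or higher in either the MELAS or the Rieske mutant cell line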;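 further: z relative to plate mean and SD of compound and empty wells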); conditions: low glucose
# [16] = galactose survival enhancers in mitochondrial complex I cybrids – cell-based, galactose medium, ATP luminescence, primary screen (AID 1645843;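 active means z-score of at least 1.8 in each of two replicates, scored against plate mean and spread of sample wells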;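 further: positive z means more ATP and so rescue of galactose-driven cybrid death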); conditions: complex I mutant cybrid cells, 72 h, stronger effect = higher value
# [17] = target: NAD(+) hydrolase SARM1 (Homo sapiens) (UniProt Q6SZW1); assay: blocking NAD cleavage by SARM1 SAM-TIR – cell lysate, NAD-Glo luminescence (AID 1508614;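 active means compound whose remaining NAD level is above about 45 nM, limit read from the data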); conditions: SAM-TIR HEK293T lysate NADase, at 1 µM, stronger effect = higher value
# [18] = measured here: relative caspase fold change +Dox/-Dox
# [19] = measured here: total cells with miR-34 induction, stronger effect = lower value
# [20] = measured here: total cells without miR-34 induction
# [21] = MELAS cybrid survival, CellTiter-Glo 48 h, stronger effect = higher value
# [22] = Rieske KO mouse fibroblast survival, CellTiter-Glo 72 h
# Sequence of NAD(+) hydrolase SARM1 (Homo sapiens) (Q6SZW1 whole entry, looked up): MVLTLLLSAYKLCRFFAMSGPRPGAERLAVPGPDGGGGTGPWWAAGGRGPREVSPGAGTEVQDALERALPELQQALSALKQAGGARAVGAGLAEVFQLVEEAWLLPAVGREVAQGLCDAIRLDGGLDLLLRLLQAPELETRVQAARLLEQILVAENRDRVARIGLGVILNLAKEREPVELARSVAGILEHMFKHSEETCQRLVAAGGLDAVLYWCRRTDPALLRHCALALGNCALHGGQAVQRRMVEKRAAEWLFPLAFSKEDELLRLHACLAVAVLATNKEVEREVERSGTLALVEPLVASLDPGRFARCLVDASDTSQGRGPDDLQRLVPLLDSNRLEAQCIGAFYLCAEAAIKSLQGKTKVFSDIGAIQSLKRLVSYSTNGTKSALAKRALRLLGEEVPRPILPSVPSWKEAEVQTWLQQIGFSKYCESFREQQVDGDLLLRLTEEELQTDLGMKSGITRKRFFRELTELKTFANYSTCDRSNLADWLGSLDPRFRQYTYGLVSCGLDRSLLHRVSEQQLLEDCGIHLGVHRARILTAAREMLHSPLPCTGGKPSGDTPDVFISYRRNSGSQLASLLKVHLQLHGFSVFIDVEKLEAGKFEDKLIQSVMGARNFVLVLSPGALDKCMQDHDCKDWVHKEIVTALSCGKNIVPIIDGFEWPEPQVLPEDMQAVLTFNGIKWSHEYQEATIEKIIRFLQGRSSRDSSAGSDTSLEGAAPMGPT
smiles,measurement,setting,value
Fc1ccc(C(OCCN2CCN(CCCc3ccccc3)CC2)c2ccc(F)cc2)cc1,period change,[1],-0.11 h (inactive)
same,survival,[2],2.08 (inactive)
same,parasite load remaining,[3],40.3% (inactive) and 56% (inactive)
same,viability,[3],74.4% and 71%
same,inhibition,[4],-2% (inactive)
same,nuclear beta-catenin stimulation,[5]; at 10 µM,21.5% (inactive)
same,nuclear beta-catenin stimulation,"[5]; stimulation, at 2 µM",-0.6%
same,insulin secretion stimulation,[6],4.65% (inactive)
same,viability decrease,[7],118% (active)
same,tube area decrease,[8],30.2% (inactive)
same,GLP1 secretion stimulation,[9],7.4% (inactive)
same,inhibition of viability,[10],124% (active)
same,viability decrease (inhibition),[11],159% (active)
same,viability decrease (inhibition),[12],102% (active)
same,remaining activity,[13],111% (inactive)
same,fold change,[14]; stronger effect = lower value,1.71 (inactive) and 1.06 (inactive) and 1.14 (inactive)
same,fold change,[14]; [18],0.907 and 1.17 and 0.595
same,cell count,[14]; [19],1750 and 3970 and 2030
same,cell count,[14]; [20],1020 and 3730 and 1770
same,z-score,[15]; [21],-0.775 (inactive)
same,z-score,[15]; [22],0.399
same,z-score,[16],-1.03 (inactive) and -1.23 (inactive)
CC(C)(C)CC(C)(C)c1ccc(O)cc1,nuclear beta-catenin stimulation,[5]; at 10 µM,-1.8% (inactive)
same,nuclear beta-catenin stimulation,"[5]; stimulation, at 2 µM",-0.9%
same,insulin secretion stimulation,[6],4% (inactive)
same,viability decrease,[7],84.6% (active)
same,tube area decrease,[8],66.9% (active)
same,GLP1 secretion stimulation,[9],28.5% (active)
same,inhibition of viability,[10],74.8% (active)
same,viability decrease (inhibition),[11],142% (active)
same,viability decrease (inhibition),[12],104% (active)
same,remaining NAD,[17],10 nM (inactive)
COC(C)(C)CCCC(C)C/C=C/C(C)=C/C(=O)OC(C)C (configuration not stated),nuclear beta-catenin stimulation,[5]; at 10 µM,2% (inactive)
same,nuclear beta-catenin stimulation,"[5]; stimulation, at 2 µM",1%
same,insulin secretion stimulation,[6],1.35% (inactive)
same,viability decrease,[7],30.9% (inactive)
same,tube area decrease,[8],2.7% (inactive)
same,GLP1 secretion stimulation,[9],3.9% (inactive)
same,inhibition of viability,[10],42% (inactive)
same,viability decrease (inhibition),[11],9.6% (inactive)
same,viability decrease (inhibition),[12],17.2% (inactive)
same,remaining NAD,[17],10 nM (inactive)
CCOC(=O)c1ccccc1C(=O)OCC,nuclear beta-catenin stimulation,[5]; at 10 µM,-0.2% (inactive)
same,nuclear beta-catenin stimulation,"[5]; stimulation, at 2 µM",-0.3%
same,insulin secretion stimulation,[6],2.85% (inactive)
same,GLP1 secretion stimulation,[9],0.4% (inactive)
Cc1cccc(Cc2cnc[nH]2)c1C,nuclear beta-catenin stimulation,[5]; at 10 µM,7.4% (inactive)
same,nuclear beta-catenin stimulation,"[5]; stimulation, at 2 µM",8.1%
same,insulin secretion stimulation,[6],0.4% (inactive)
same,viability decrease,[7],-41.9% (inactive)
same,tube area decrease,[8],15.5% (inactive)
same,GLP1 secretion stimulation,[9],4.1% (inactive)
same,inhibition of viability,[10],4.37% (inactive)
same,viability decrease (inhibition),[11],-5.1% (inactive)
same,viability decrease (inhibition),[12],-9.9% (inactive)
same,fold change,[14]; stronger effect = lower value,0.969 (inactive)
same,fold change,[14]; [18],0.529
same,cell count,[14]; [19],7080
same,cell count,[14]; [20],7310
same,z-score,[15]; [21],0.317 (inactive)
same,z-score,[15]; [22],-0.228
COc1ccc2c(c1OC)CN1CCc3cc4c(cc3C1C2)OCO4 (configuration not stated),survival,[2],0.583 (inactive)
same,parasite load remaining,[3],82.7% (inactive)
same,viability,[3],89.1%
same,nuclear beta-catenin stimulation,[5]; at 10 µM,2.2% (inactive)
same,nuclear beta-catenin stimulation,"[5]; stimulation, at 2 µM",2.8%
same,insulin secretion stimulation,[6],1.5% (inactive)
same,viability decrease,[7],34.2% (inactive)
same,tube area decrease,[8],1.4% (inactive)
same,GLP1 secretion stimulation,[9],-1% (inactive)
same,inhibition of viability,[10],49.3% (inactive)
same,viability decrease (inhibition),[11],-5.2% (inactive)
same,viability decrease (inhibition),[12],21.3% (inactive)
same,fold change,[14]; stronger effect = lower value,0.795 (inactive)
same,fold change,[14]; [18],1.12
same,cell count,[14]; [19],8510
same,cell count,[14]; [20],10700
CCOc1cc(C=O)ccc1O,nuclear beta-catenin stimulation,[5]; at 10 µM,-1.6% (inactive)
same,nuclear beta-catenin stimulation,"[5]; stimulation, at 2 µM",-0.8%
same,insulin secretion stimulation,[6],0.4% (inactive)
same,viability decrease,[7],5.6% (inactive)
same,tube area decrease,[8],0.8% (inactive)
same,GLP1 secretion stimulation,[9],-3.6% (inactive)
same,inhibition of viability,[10],6% (inactive)
same,viability decrease (inhibition),[11],6.9% (inactive)
same,viability decrease (inhibition),[12],-3% (inactive)
same,remaining NAD,[17],10 nM (inactive)
COC(=O)[C@@H](N)CCCN/C(N)=N/[N+](=O)[O-],nuclear beta-catenin stimulation,[5]; at 10 µM,-0.9% (inactive)
same,nuclear beta-catenin stimulation,"[5]; stimulation, at 2 µM",-2.6%
same,insulin secretion stimulation,[6],0.95% (inactive)
same,viability decrease,[7],23.3% (inactive)
same,tube area decrease,[8],-8.8% (inactive)
same,GLP1 secretion stimulation,[9],0.9% (inactive)
same,inhibition of viability,[10],1.7% (inactive)
same,viability decrease (inhibition),[11],-10.3% (inactive)
same,viability decrease (inhibition),[12],-0.3% (inactive)
same,fold change,"[14]; stronger effect = lower value, cell number ratio, induced over uninduced",0.947 (inactive)
same,fold change,[14]; [18],0.639
same,cell count,[14]; [19],5570
same,cell count,[14]; [20],5890
O=S(=O)(O)c1cc(O)ccc1O,survival,[2],4.5 (inactive)
same,parasite load remaining,[3],113% (inactive)
same,viability,[3],69.3%
same,nuclear beta-catenin stimulation,[5]; at 10 µM,0.1% (inactive)
same,nuclear beta-catenin stimulation,"[5]; stimulation, at 2 µM",2.5%
same,insulin secretion stimulation,[6],3.2% (inactive)
same,viability decrease,[7],-0.4% (inactive)
same,tube area decrease,[8],3% (inactive)
same,GLP1 secretion stimulation,[9],-3% (inactive)
same,inhibition of viability,[10],2.4% (inactive)
same,viability decrease (inhibition),[11],19.4% (inactive)
same,viability decrease (inhibition),[12],10.6% (inactive)
same,fold change,[14]; stronger effect = lower value,0.958 (inactive) and 1.35 (inactive)
same,fold change,[14]; [18],0.623 and 0.929
same,cell count,[14]; [19],8960 and 8580
same,cell count,[14]; [20],9360 and 6370
same,z-score,[15]; [21],-0.259 (inactive) and 0.566 (inactive)
same,z-score,[15]; [22],-0.197 and 0.515
OC(c1ccccc1)(c1ccccc1)C1CCNCC1,survival,[2],34.8 (inactive)
same,parasite load remaining,[3],42.4% (inactive) and 92.2% (inactive)
same,viability,[3],47.4% and 92.3%
same,nuclear beta-catenin stimulation,[5]; at 10 µM,-0.1% (inactive)
same,nuclear beta-catenin stimulation,"[5]; stimulation, at 2 µM",0.4%
same,insulin secretion stimulation,[6],17.4% (inactive)
same,viability decrease,[7],-5.8% (inactive)
same,tube area decrease,[8],27.7% (inactive)
same,GLP1 secretion stimulation,[9],0.1% (inactive)
same,inhibition of viability,[10],-10.1% (inactive)
same,viability decrease (inhibition),[11],117% (active)
same,viability decrease (inhibition),[12],2.9% (inactive)
same,fold change,[14]; stronger effect = lower value,0.979 (inactive) and 0.871 (inactive)
same,fold change,[14]; [18],1.21 and 1
same,cell count,[14]; [19],8990 and 7950
same,cell count,[14]; [20],9180 and 9130
same,z-score,[15]; [21],-0.109 (inactive) and -0.124 (inactive)
same,z-score,[15]; [22],-0.152 and 0.513
COC(=O)c1ccccc1C(=O)OC,nuclear beta-catenin stimulation,[5]; at 10 µM,-1.6% (inactive)
same,nuclear beta-catenin stimulation,"[5]; stimulation, at 2 µM",-0.6%
same,insulin secretion stimulation,[6],0.5% (inactive)
same,GLP1 secretion stimulation,[9],-5.4% (inactive)
C[C@]12CC[C@@H]3c4ccc(OC(=O)N(CCCl)CCCl)cc4CC[C@H]3[C@@H]1CC[C@@H]2O,nuclear beta-catenin stimulation,[5]; at 10 µM,-1.2% (inactive)
same,nuclear beta-catenin stimulation,"[5]; stimulation, at 2 µM",0.4%
same,insulin secretion stimulation,[6],-0.9% (inactive)
same,viability decrease,[7],18.1% (inactive)
same,tube area decrease,[8],2.8% (inactive)
same,GLP1 secretion stimulation,[9],2.6% (inactive)
same,inhibition of viability,[10],-23.1% (inactive)
same,viability decrease (inhibition),[11],56.7% (active)
same,viability decrease (inhibition),[12],23.4% (inactive)
same,z-score,[15]; [21],-1.9 (inactive)
same,z-score,[15]; [22],0.249
same,remaining NAD,[17],10 nM (inactive)
